# Several values for one entry are separate records, joined by “and”; a condition that tells them apart may be missing. Equal entries are not always repeated. Records with an inconclusive call do not appear. The source holds several records for some structures; these can differ, active in one and inactive in another. Activity calls are given as the source filed them. Unless noted, calls follow the shape of the dose curve; as a rule, active = well fitted curve in either direction with a large enough effect (not every such curve was filed as active); inconclusive = small, poorly fitted or top-dose-only effect, or another doubt; inactive = flat fitted curve, though single readings scatter.
# How the values were obtained:
# [1] = AP1 Signaling Pathway (AID 357); details: ME-180 AP-1-bla reporter, EGF-induced, beta-lactamase ratio, 5 h;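 also: ME-180 reporter cells stimulated with EGF at its EC50 level; % is scaled to controls: 0 for no effect and ±100 for the full control effect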
# Procedure, shortened: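 Beta-lactamase reporter under AP-1 response element, ME-180 background. Stimulus: EC50 EGF. Compound exposure 5 h, 37 °C. Detection: CCF4, 2.5 h RT, 460/530 nm. Values: AC50 from titration.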
# [2] = Stat Signaling Pathway (AID 446); details: ME-180 (cervical carcinoma) SIE beta-lactamase reporter, IL-6 stimulated, 5 h; series mostly up to 17.2 µM;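 also: ME-180 cervical cancer cells given 40 pM IL-6 alongside compound; SIE-controlled beta-lactamase reporter measured as 460/530 nm FRET emission ratio; % is scaled to controls: 0 for no effect and ±100 for the full control effect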
# Procedure, shortened: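 Normalization used AC90 stimulation (300 pM IL-6) and AC90 inhibition (125 nM pan-JAK inhibitor at 40 pM IL-6). The underlying signal is SIE-driven beta-lactamase in ME-180 cells after 5 h IL-6 exposure with compound.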
# [3] = target: Glucocorticoid receptor (Homo sapiens) (UniProt P04150); assay: GR-GFP Redistribution (AID 450;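 active = compounds whose dose series gives a full or clear partial fitted curve of increased nuclear translocation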; also: potency is read from the fitted curve at half-maximal effect); details: U2OS GR-GFP nuclear translocation, laser cytometry, 2 h
# [4] = target: Cytochrome P450 1A2 (Homo sapiens) (UniProt P05177); assay: p450-cyp1a2 (AID 410; calls by dose curve; also: potency is read from the fitted curve at half-maximal effect;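 as to activity change, negative = inhibition: -100% = full effect of reference inhibitor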); details: recombinant CYP1A2, luciferin-ME demethylation, luminescence; series mostly up to 57 µM
# Procedure, shortened: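 O-Demethylation of luciferin 6' methyl ether by human CYP1A2 is monitored as luciferase luminescence. Substrate sits at Km (100uM); enzyme is 20nM. Values are scaled to 57 uM furafylline as maximal inhibition.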
# [5] = NFAT Signaling Pathway (AID 444); details: Jurkat NFAT-bla M1, carbachol, beta-lactamase ratio, 5 h;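 also: carbachol stimulus at about its EC50 of 1 µM final; % is scaled to controls: 0 for no effect and ±100 for the full control effect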
# Procedure, shortened: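 Jurkat cells with NFAT-driven β-lactamase reporter and co-expressed M1 receptor, stimulated with carbachol (final 1 uM, ~EC50), compound titration, 5 h at 37 °C. CCF4 loaded 1 h at RT; 460/530 nm ratio gave %activity and AC50.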
# [6] = target: Mitogen-activated protein kinase 10 (Mus musculus) (UniProt Q61831); assay: JNK3 AlphaScreen Assay (AID 530); details: JNK3 lysate, c-Jun phosphorylation; series mostly up to 57.1 µM;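 also: kinase came from lysate of stimulated human HepG2 cells; signal reports phosphorylation of biotinylated GST-cJun 1-79 at Ser73 with 10 µM ATP; % is scaled to controls: 0 for no effect and ±100 for the full control effect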
# Procedure, shortened: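 Activity was read by AlphaScreen after JNK3-containing HepG2 lysate (cytokine pre-activated) phosphorylated biotinylated GST-cJun with 10 uM ATP at room temperature. Phospho-Ser73 cJun antibody with Protein-A acceptor beads provided detection.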
# [7] = Cell Viability - BJ (AID 421; calls by dose curve;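 also: potency is read from the fitted curve at half-maximal effect; cells exposed to compound for 40 hours at 37 °C before readout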); details: BJ fibroblast viability, qHTS
# Procedure, shortened: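 Normal human BJ foreskin fibroblasts, 1500/well in complete medium, treated 40 hr at 37 °C. Cellular ATP by CellTiter-Glo luminescence; normalized to DMSO and 100 uM tamoxifen, AC50 from Hill fit.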
# [8] = Cell Viability - Hek293 (AID 427;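 active = compounds whose dose-response curve shows a full or clear partial loss of cell viability, called from curve shape rather than a numeric limit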;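 also: potency is read from the fitted curve at half-maximal effect; cells exposed to compound for 40 hours at 37 °C before reading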); details: qHTS
# Procedure, shortened: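 HEK293 cells in complete medium were exposed to compound for 40 hr at 37 °C, then cellular ATP was read by CellTiter-Glo luminescence. Data were normalized to DMSO (basal) and 100 uM tamoxifen (100% inhibition), and AC50 came from Hill fits.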
# [9] = Cell Viability - HepG2 (AID 433; calls by dose curve;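 also: potency is read from the fitted curve at half-maximal effect; potency for ATP loss meaning cytotoxicity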); details: qHTS
# Procedure, shortened: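 Cytotoxicity is scored as loss of intracellular ATP in HepG2 cells exposed to compounds for 40 h. Concentration-response curves, normalized to DMSO and 100 uM tamoxifen, give AC50 values.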
# [10] = Cell Viability - MRC5 (AID 434; calls by dose curve;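 also: potency is read from the fitted curve at half-maximal effect; potency reflects cytotoxicity seen as loss of intracellular ATP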); details: MRC5 lung fibroblast viability, qHTS
# Procedure, shortened: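 ATP luminescence read-out (CellTiter-Glo, 20 min RT) after 40 hr, 37 °C compound exposure of 1500 MRC5 cells/well. Data normalized to DMSO (basal) and 100 uM tamoxifen (100% inhibition); AC50 from standard Hill equation.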
# [11] = Cell Viability - SK-N-SH (AID 435; calls by dose curve;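 also: potency is read from the fitted curve at half-maximal effect; compound exposure lasted 40 h at 37 °C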); details: SK-N-SH neuroblastoma cell viability qHTS
# Procedure, shortened: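 Cells seeded at 1500 per well and incubated 5 hr at 37 °C. Compound added, then 40 hr at 37 °C. CellTiter-Glo added, 20 min at room temperature, luminescence read.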
# [12] = Cell Viability - N2a (AID 540; active = well fitted curve in the direction sought with a large enough effect; an effect the other way counts as inactive or inconclusive;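 also: plate controls were DMSO alone for no effect and tamoxifen control for full effect; nearly all actives have a fitted effect of over 45% in size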); details: N2a mouse neuroblastoma cell viability; series mostly up to 92.2 µM
# Procedure, shortened: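 Cytotoxicity was scored as loss of cellular ATP in N2a cells, a mouse neuroblastoma line. Compounds are applied in a qHTS concentration series for 40 hr at 37 °C.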
# [13] = Cell Viability - NIH 3T3 (AID 541; active = well fitted curve in the direction sought with a large enough effect; an effect the other way counts as inactive or inconclusive;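 also: plate controls were DMSO alone for no effect and tamoxifen positive control for full effect; nearly all actives have a fitted effect of over 25% in size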); details: NIH 3T3 cell viability, qHTS; activity change, negative = cytotoxicity: at 92.2 µM (top of the series)
# Procedure, shortened: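 Cells seeded at 1000/well, rested 5 hr at 37 °C, then dosed and incubated 40 hr at 37 °C. CellTiter-Glo added, 20 min room temperature, luminescence read. AC50 by Hill fit.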
# [14] = Cell Viability - HUV-EC-C (AID 542; active = well fitted curve in the direction sought with a large enough effect; an effect the other way counts as inactive or inconclusive; also: nearly all actives have a fitted effect of over 35% in size; also: potency is read from the fitted curve at half-maximal effect); details: HUV-EC-C endothelial cell viability, qHTS; series mostly up to 92.2 µM
# Procedure, shortened: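 Cells were seeded at 1000 per well and incubated 5 hr at 37 °C before compound addition. After 40 hr at 37 °C, CellTiter-Glo reagent was added for 20 min and luminescence read. AC50 values came from Hill-equation modelling.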
# [15] = Cell Viability - H-4-II-E (AID 543; active = well fitted curve in the direction sought with a large enough effect; an effect the other way counts as inactive or inconclusive; also: nearly all actives have a fitted effect of over 35% in size; also: potency is read from the fitted curve at half-maximal effect); details: H-4-II-E rat hepatoma viability; series mostly up to 92.2 µM
# Procedure, shortened: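 Cells seeded at 1500 per well and rested 5 hr; compounds added; 40 hr incubation at 37 °C; CellTiter-Glo added, 20 min at room temperature; luminescence read. Hill-equation fits gave AC50.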
# [16] = Cell Viability - SH-SY5Y (AID 544; active = well fitted curve in the direction sought with a large enough effect; an effect the other way counts as inactive or inconclusive; also: nearly all actives have a fitted effect of over 55% in size; also: potency is read from the fitted curve at half-maximal effect); details: SH-SY5Y neuroblastoma cell viability; series mostly up to 92.2 µM
# Procedure, shortened: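 Cells were plated at 1500 per well and allowed 5 hr at 37 °C. Compounds were added across a concentration range and incubated 40 hr at 37 °C. CellTiter-Glo was added for 20 min at room temperature before luminescence reading.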
# [17] = Cell Viability - Renal Proximal Tubule (AID 545; active = well fitted curve in the direction sought with a large enough effect; an effect the other way counts as inactive or inconclusive;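 also: 0% = DMSO only and -100% = 100 µM tamoxifen; nearly all actives have a fitted effect of over 40% in size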); details: renal proximal tubule cells viability, primary cells of rat origin; activity change, negative = cytotoxicity: at 91.7 µM (top of the series)
# Procedure, shortened: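 Cytotoxicity is scored as a concentration-dependent drop in cellular ATP in primary rat renal proximal tubule cells exposed for 40 hr. AC50 derives from Hill modelling.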
# [18] = target: Glucocorticoid receptor (Homo sapiens) (UniProt P04150); assay: GR-EFC Redistribution (AID 451; calls by dose curve; also: potency is read from the fitted curve at half-maximal effect); details: CHO-K1 GR-EFC translocation, beta-gal luminescence, 2 h
# Procedure, shortened: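 CHO-K1 cells expressing nuclear EA and GR-ED fragments of b-gal; compounds titrated up to 46 uM final, 2 h at 37 C. GR nuclear translocation read as complemented b-gal luminescence after 1 h RT detection.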
# [19] = Cell Viability - Jurkat (AID 426;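 active = dose-dependent loss of cell ATP signal giving a full or clear fitted curve, ranked by lower potency value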; also: potency is read from the fitted curve at half-maximal effect); details: qHTS
# Procedure, shortened: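 Cells of the human T-cell leukemia line Jurkat (E6-1) are seeded at 5000 per well, treated with compound across a concentration range for 40 hours at 37 °C, then lysed with CellTiter-Glo; luminescence reports ATP.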
# Cytochrome P450 1A2 (Homo sapiens), sequence (P05177 whole entry, looked up): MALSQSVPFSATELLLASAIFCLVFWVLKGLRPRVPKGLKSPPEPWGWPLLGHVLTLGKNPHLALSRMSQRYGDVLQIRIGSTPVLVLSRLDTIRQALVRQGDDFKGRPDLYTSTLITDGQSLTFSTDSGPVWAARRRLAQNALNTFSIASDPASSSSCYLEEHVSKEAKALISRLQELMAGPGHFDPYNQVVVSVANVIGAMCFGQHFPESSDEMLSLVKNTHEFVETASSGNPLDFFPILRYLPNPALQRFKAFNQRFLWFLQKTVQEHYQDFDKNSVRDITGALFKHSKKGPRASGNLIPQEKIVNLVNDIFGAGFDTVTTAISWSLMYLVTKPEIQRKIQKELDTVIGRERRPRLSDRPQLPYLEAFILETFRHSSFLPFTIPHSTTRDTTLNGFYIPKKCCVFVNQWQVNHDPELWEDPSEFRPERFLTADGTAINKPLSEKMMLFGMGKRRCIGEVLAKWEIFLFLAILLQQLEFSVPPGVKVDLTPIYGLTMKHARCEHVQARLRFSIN
# Glucocorticoid receptor (Homo sapiens), sequence (P04150 whole entry, looked up, the tested form may be a part): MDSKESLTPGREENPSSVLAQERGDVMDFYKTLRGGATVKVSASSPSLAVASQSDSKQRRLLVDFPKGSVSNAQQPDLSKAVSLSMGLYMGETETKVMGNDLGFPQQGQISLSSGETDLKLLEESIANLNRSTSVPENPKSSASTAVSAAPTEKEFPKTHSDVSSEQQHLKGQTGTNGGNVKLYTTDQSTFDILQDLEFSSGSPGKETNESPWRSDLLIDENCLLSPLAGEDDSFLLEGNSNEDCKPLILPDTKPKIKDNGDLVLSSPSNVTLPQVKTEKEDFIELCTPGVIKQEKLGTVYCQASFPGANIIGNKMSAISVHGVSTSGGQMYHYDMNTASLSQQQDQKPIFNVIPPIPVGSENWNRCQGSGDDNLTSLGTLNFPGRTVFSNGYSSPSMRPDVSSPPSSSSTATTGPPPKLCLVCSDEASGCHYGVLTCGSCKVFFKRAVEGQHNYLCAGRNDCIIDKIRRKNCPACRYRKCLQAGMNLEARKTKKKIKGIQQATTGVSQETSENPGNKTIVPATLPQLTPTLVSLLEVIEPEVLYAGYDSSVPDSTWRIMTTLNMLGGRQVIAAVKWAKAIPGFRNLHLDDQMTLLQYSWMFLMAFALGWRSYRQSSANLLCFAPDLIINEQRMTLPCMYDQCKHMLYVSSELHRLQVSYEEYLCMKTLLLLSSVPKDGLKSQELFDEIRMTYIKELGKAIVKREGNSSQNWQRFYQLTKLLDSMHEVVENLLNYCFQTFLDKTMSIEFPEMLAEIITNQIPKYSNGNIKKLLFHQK
compound,measurement,setting,value
CC(=O)OC(C)C[N+](C)(C)C (configuration not stated),"activity change, negative = inhibition",[1]; at 17.2 µM (top of the series),11.1% (inactive)
same,outcome,[2],inactive
same,Potency,[3],> 20.6 µM (inactive)
OC(CCN1CCCCC1)(c1ccccc1)C1CCCCC1 (configuration not stated),"activity change, negative = inhibition",[1]; at 17.2 µM (top of the series),5.32% (inactive)
same,outcome,[2],inactive
CCOC(=O)c1cnc2c(cnn2CC)c1NN=C(C)C,Potency,[4],501 nM (active) and 126 nM (active)
same,"activity change, negative = inhibition",[5]; at 38 µM (top of the series),6.94% (inactive)
same,outcome,[2],inactive
CNCCCN1c2ccccc2CCc2ccccc21,"activity change, negative = inhibition",[1]; at 17.2 µM (top of the series),29.5% (inactive) and 18.8% (inactive)
same,outcome,[2],inactive
same,Potency,[6],inactive
CCOC(=O)C1=C(C)NC(C)=C(C(=O)OC)C1c1cccc(Cl)c1Cl (configuration not stated),"activity change, negative = inhibition",[1]; at 17.2 µM (top of the series),-7.25% (inactive)
same,outcome,[2],inactive
same,Potency,[3],> 20.6 µM (inactive)
O=c1[nH]c(=O)n([C@H]2C[C@H](O)[C@@H](CO)O2)cc1Br,Potency,[7],> 92 µM (inactive)
same,Potency,[8],> 92 µM (inactive)
same,Potency,[9],> 92 µM (inactive)
same,Potency,[10],> 92 µM (inactive)
same,Potency,[11],> 92 µM (inactive)
same,Potency,[6],inactive
same,outcome,[12],inactive
same,"activity change, negative = cytotoxicity",[13],-17.9% (inactive)
same,Potency,[14],inactive
same,Potency,[15],inactive
same,Potency,[16],inactive
same,"activity change, negative = cytotoxicity",[17],-3.47% (inactive)
C(=C\c1ccccc1)/CN1CCN(C(c2ccccc2)c2ccccc2)CC1,"activity change, negative = inhibition",[1]; at 17.2 µM (top of the series),-4.86% (inactive)
same,outcome,[2],inactive
Fc1ccc(C(c2ccc(F)cc2)N2CCN(C/C=C/c3ccccc3)CC2)cc1,"activity change, negative = inhibition",[1]; at 17.2 µM (top of the series),-10.9% (inactive)
same,outcome,[2],inactive
same,Potency,[3],> 20.6 µM (inactive)
COCCc1ccc(OCC(O)CNC(C)C)cc1 (configuration not stated),"activity change, negative = inhibition",[1]; at 17.2 µM (top of the series),3.62% (inactive)
same,outcome,[2],inactive
same,Potency,[3],> 20.6 µM (inactive)
COc1ccc2c(c1OC)C(=O)O[C@@H]2[C@H]1c2c(cc3c(c2OC)OCO3)CCN1C,"activity change, negative = inhibition",[1]; at 17.2 µM (top of the series),-3.96% (inactive)
same,outcome,[2],inactive
same,Potency,[3],> 46 µM (inactive) and > 20.6 µM (inactive)
same,Potency,[18],> 46 µM (inactive)
CCC(=O)c1ccc2c(c1)N(CCCN(C)C)c1ccccc1S2,Potency,[4],631 nM (active)
same,"activity change, negative = inhibition",[5]; at 38 µM (top of the series),-89.3% (active)
same,outcome,[2],inactive
same,Potency,[3],> 46 µM (inactive)
same,Potency,[18],> 46 µM (inactive)
same,Potency,[6],inactive
c1ccc2c(c1)CCCC2C1=NCCN1 (configuration not stated),"activity change, negative = inhibition",[1]; at 17.2 µM (top of the series),6.93% (inactive)
same,outcome,[2],inactive
CN(C)CCN(Cc1cccs1)c1ccccn1,Potency,[4],inactive and 12.6 µM (active)
same,outcome,[2],inactive
same,Potency,[3],> 46 µM (inactive) and > 20.6 µM (inactive)
same,Potency,[18],> 46 µM (inactive) and > 20.6 µM (inactive)
C=CCc1ccccc1OCC(O)CNC(C)C (configuration not stated),"activity change, negative = inhibition",[1]; at 17.2 µM (top of the series),12.6% (inactive)
same,outcome,[2],inactive
CCNC(=O)N1CCN(CCCC(c2ccc(F)cc2)c2ccc(F)cc2)CC1,"activity change, negative = inhibition",[1]; at 38 µM (top of the series),1.34% (inactive)
same,outcome,[2],inactive
same,Potency,[3],> 46 µM (inactive)
same,Potency,[18],> 46 µM (inactive)
same,Potency,[6],inactive
COC(=O)[C@@H](N)Cc1ccc(O)c(O)c1,"activity change, negative = inhibition",[1]; at 38 µM (top of the series),2.14% (inactive)
same,"activity change, negative = inhibition",[5]; at 38 µM (top of the series),5.8% (inactive)
same,outcome,[2],inactive
same,Potency,[6],inactive
COc1ccc(CN(CCN(C)C)c2ccccn2)cc1,Potency,[4],inactive
same,Potency,[7],> 92 µM (inactive)
same,Potency,[19],> 92 µM (inactive)
same,Potency,[8],> 92 µM (inactive)
same,Potency,[9],> 92 µM (inactive)
same,Potency,[10],> 92 µM (inactive)
same,Potency,[11],> 92 µM (inactive)
same,"activity change, negative = inhibition",[5]; at 17.2 µM (top of the series),-25.9% (inactive) and -22.5% (inactive)
same,"activity change, negative = inhibition",[5]; at 38 µM (top of the series),-21.9% (inactive)
same,outcome,[2],inactive
same,Potency,[3],> 46 µM (inactive) and > 20.6 µM (inactive)
same,Potency,[18],> 46 µM (inactive) and > 20.6 µM (inactive)
same,Potency,[6],inactive
same,outcome,[12],inactive
same,"activity change, negative = cytotoxicity",[13],-13.1% (inactive)
same,Potency,[14],inactive
same,Potency,[15],inactive
same,Potency,[16],inactive
same,"activity change, negative = cytotoxicity",[17],7.61% (inactive)
COC(=O)[C@H]1[C@H]2C[C@@H]3c4[nH]c5cc(OC)ccc5c4CCN3C[C@H]2C[C@@H](OC(=O)c2cc(OC)c(OC)c(OC)c2)[C@@H]1OC,Potency,[19],35.9 µM (active)
same,Potency,[11],46.3 µM (active)
same,Potency,[6],inactive
same,"activity change, negative = cytotoxicity",[13],-19.4% (inactive)
same,Potency,[14],50.1 µM (active)
same,Potency,[15],31.6 µM (active)
same,Potency,[16],31.6 µM (active)
same,"activity change, negative = cytotoxicity",[17],-101% (active)
COCC(=O)O[C@]1(CCN(C)CCCc2nc3ccccc3[nH]2)CCc2cc(F)ccc2[C@@H]1C(C)C,Potency,[4],31600 nM (active)
same,"activity change, negative = inhibition",[5]; at 38 µM (top of the series),-15.7% (inactive)
same,outcome,[2],inactive
same,Potency,[3],> 46 µM (inactive)
same,Potency,[18],> 46 µM (inactive)
same,Potency,[6],inactive
CC(=O)OCC1=C(C(=O)O)N2C(=O)[C@@H](NC(=O)Cc3cccs3)[C@H]2SC1,"activity change, negative = inhibition",[1]; at 17.2 µM (top of the series),-3.26% (inactive)
same,outcome,[2],inactive
same,Potency,[3],> 20.6 µM (inactive)
O=C(O)CCCCCCCC(=O)O,Potency,[4],inactive
same,"activity change, negative = inhibition",[5]; at 38 µM (top of the series),-0.521% (inactive)
same,Potency,[6],inactive
CC(C)(C)NCC(O)c1cc(O)cc(O)c1 (configuration not stated),"activity change, negative = inhibition",[1]; at 17.2 µM (top of the series),-16.4% (inactive)
same,outcome,[2],inactive

# — PubChem BioAssay (NCATS)
